HT1080 IDH1KD tx: toxicity to HT-1080 IDH1 knockdown cells (counter line); 360,000 tested, 2% active; HT-1080 IDH1 knockdown viability, ATP luminescence, 48 h; Potency, µM (titrated, usually from 46.1 µM), without a hit: at the highest dose activity, negative = toxicity, usual class: cytotoxic;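 also: 0% = DMSO wells and -100% = cell-free medium wells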
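After a 2 h attachment period, IDH1KD HT-1080 cells took pin-transferred compound for 48 h at 37 °C; ATP-based luminescence after 10 min room-temperature reagent incubation reported viability.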
SW480 rereplic: inducers of DNA re-replication in SW480 colon cancer cells | AID 624297 | 340,000 tested, 1.8% active | SW480 DNA re-replication, Hoechst DNA content imaging, 48 h | Potency, µM (top dose mostly 46.1 µM), without a hit: at the highest dose re-replication activation, actives largely listed as activators; also: % of control where 0% means no effect; nearly all actives have a fitted effect of over 55% in size
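Treated cells incubate 48 hr (37 C, 5% CO2), are stained 40 min with Hoechst, and nuclear fluorescence is enumerated; a rise in nuclei with high DNA signal marks re-replication.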
HT1080-NT tox: kills 2HG-producing HT-1080-NT fibrosarcoma cells | Potency, µM (top dose mostly 46.1 µM), without a hit: at the highest dose activity, negative = less viability, hits mostly cytotoxic | 360,000 tested, 1.6% active | HT-1080-NT fibrosarcoma viability, CellTiter-Glo ATP luminescence, 48 h;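 also: NT is the 2HG producing partner of a matched IDH1 knockdown line; 0% = DMSO-treated cells and -100% = media-only wells without cells; nearly all actives have a fitted effect of over 55% in size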
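Viability of the 2HG-overproducing fibrosarcoma line after 48 hours of compound exposure at 37 degrees C was determined by luminescence with CellTiter-Glo, and concentration-effect curves were then fitted and categorized.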
KB-3-1 tox: kills parental KB-3-1 adenocarcinoma cells; AID 1347075; 400,000 tested, 1.4% active; Potency, µM (series often up to 46.1 µM), hits mostly cytotoxic; KB-3-1 viability, CellTiter-Glo ATP luminescence, 72 h; also: % is scaled to controls: 0 for no effect and ±100 for the full control effect; nearly all actives have a fitted effect of over 60% in size
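Using CellTiter-Glo luminescence, growth of non-resistant KB-3-1 adenocarcinoma cells is assessed 72 h after pin-tool compound addition at 37 °C. Normalized responses across the concentration series yield fitted curves.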
MCF10A rerep: inducers of DNA re-replication in MCF 10A breast cells; MCF 10A DNA re-replication, Hoechst nuclear intensity, 48 h; Potency, µM (top dose mostly 46.1 µM), for the others: top-dose activity, positive = re-replication, most hits filed as activators; 350,000 tested, 2.9% active; AID 624296; also: % of control where 0% means no effect; nearly all actives have a fitted effect of over 50% in size
KB-V1 MDR tox: KB-V1 MDR subline cytotoxicity | KB-V1 MDR cells viability, CellTiter-Glo, 72 h | Potency, µM (titrated, usually from 46.1 µM), hits mostly cytotoxic | 400,000 tested, 3.4% active | AID 1347076; also: % is scaled to controls: 0 for no effect and ±100 for the full control effect; nearly all actives have a fitted effect of over 60% in size
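KB-V1 MDR subline cells in DMEM (phenol-red free, 10% FBS) exposed to compounds in qHTS concentration series for 72 h at 37 degrees C. Viability read by CellTiter-Glo luminescence; concentration-effect curves fitted after normalization and correction.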
Active calls of the source: *; i = inactive; ? = inconclusive; nt = no result given; [ ] = remark or other dose. Shown are actives, neighbours in structure and some others; about 7.9% of the full set was active somewhere. Calls follow the shape of the dose curve; as a rule, active = well fitted curve in the direction sought with a large enough effect; inconclusive = small, poorly fitted or top-dose-only effect, or another doubt; inactive = no such curve, though single readings can be large; an effect the other way counts as inactive or inconclusive. Potency is read from the fitted curve at half-maximal effect.

SMILES | HT1080 IDH1KD tx | SW480 rereplic | HT1080-NT tox | KB-3-1 tox | MCF10A rerep | KB-V1 MDR tox
COc1ccc(CCN(CC(=O)NCc2ccc(F)cc2)C(=O)c2snc(C(N)=O)c2N)cc1OC | 4.1% | -8.8% | -4.1% | i | 6.7% | i
CC(C)=CCC/C(C)=C/C=C/C(C)=C/C=C/C(C)=C/C=C/C=C(C)/C=C/C=C(C)/C=C/C=C(\C)CCC=C(C)C | nt | 18.8µM* | nt | nt | ? | nt
O=C(c1ccc(F)cc1F)N1CCCC(c2nc(-c3cccs3)no2)C1 (stereo unspecified) | 1.8% | ? | -19.7% | i | 16.6% | ?
CC(C)(C)c1nc(NCCO)c2nnn(Cc3ccccc3)c2n1 | -20.0% | -10.8%[9.22 µM] | ? | i | 17.7% | i
N#CC1=C(SCC(=O)NC2CC2)NC(=O)C(C#N)C12CCCCC2 (stereo unspecified) | 0.5% | -3.6% | 10.0% | i | 19.6% | i
C#CCN(C[C@@H]1[C@@H](OC(=O)NC2CC2)[C@@H](OC(=O)NC2CC2)Cn2c(=O)n(CCCCCC)c(=O)n21)S(=O)(=O)c1ccc(C)cc1 | -13.7% | nt | -18.5% | i | nt | i
CN(C)CCNc1oc(-c2ccc(COc3ccc(Cl)cc3)o2)nc1C#N | nt | nt | nt | i | nt | i
C#CCOC(=O)Nc1cccn(Cc2c(Cl)cccc2Cl)c1=O | ? | ? | ? | 10.3µM* | ? | ?
COc1ccc(CN2CCC3CC2c2cc(Cl)ccc23)cc1 (stereo unspecified) | -1.3% | -3.7%[9.22 µM] | -7.3% | ? | ? | i
Cc1c(NC(=O)c2ccc([N+](=O)[O-])o2)cccc1-c1nc2ncccc2o1 | ? | ? | 9.2µM* | ? | ? | ?
Nc1c(C(=O)OCC(=O)Nc2ccc(Cl)cc2[N+](=O)[O-])[nH]c(=O)[nH]c1=O | -2.1% | -2.0% | 0.0% | i | 23.1µM* | i
OC(CN1CCCCC1)Cn1c2ccccc2c2cc(Br)ccc21 (stereo unspecified) | ? | ? | 23.1µM* | ? | ? | 16.4µM*
COc1ccc(-c2nn(-c3ccc(F)cc3F)c3c2cnc2ccc(F)cc23)cc1 | nt | nt | nt | i | nt | i
CCOC(CNC(=O)c1ccc(N2CCc3ccccc32)c([N+](=O)[O-])c1)OCC | -0.5% | -30.0% | -1.1% | ? | 17.4% | 2.59µM*
O=C1CNC(=O)c2cc(Cl)ccc2N1 | 9.8% | nt | 9.0% | i | nt | i
COc1cc(C(=O)NCC(=O)N2CCN(S(=O)(=O)c3cc(C)ccc3C)CC2)cc(OC)c1OC | 6.51µM* | 8.2µM* | 7.31µM* | 3.26µM* | ? | ?
Cn1nc(-c2ccc(Cl)cc2)c2cc(C(=O)NCCCN3CCCC3)sc21 | ? | ? | ? | ? | 23.1µM* | i
N#Cc1cc(Oc2cccc3cccnc23)c(-n2nnc3ccccc32)cc1C#N | 6.31µM* | ? | 5.62µM* | ? | 14.1µM* | ?
CCOC(=O)C1=C(CC)Nc2ccccc2N=C1NC(=O)c1oc2ccccc2c1C | -15.4% | 20.2% | -13.3% | i | ? | ?
O=C(Nc1nc(-c2cc(Cl)sc2Cl)cs1)c1cccs1 | 11.6µM* | 17.8% | ? | ? | 8.2µM* | ?
CCCCCOC(=O)CSc1nc2sc3c(c2c(=O)n1-c1ccccc1)CC(C)(CC)OC3 (stereo unspecified) | nt | nt | nt | i | nt | i
O=C(NCC1CCCO1)C(=Cc1cccc([N+](=O)[O-])c1)C(=O)NCC1CCCO1 (stereo unspecified) | ? | ? | 16.4µM* | ? | ? | i
Cc1ccc(-n2cc(C(=O)c3cc(Cl)ccc3O)cc(C#N)c2=O)cc1 | -0.6% | 7.4% | -11.0% | i | ? | 16.4µM*
CCOc1cccc2sc(Nc3nc4ccc(NC(C)=O)cc4s3)nc12 | ? | 4.11µM* | ? | 11.6µM* | 3.66µM* | ?
COc1ccc(C)c2sc(N3CCN(C(=O)c4ccco4)CC3)nc12 | nt | nt | nt | i | nt | i
c1ccc(CNc2nc(NCc3ccccc3)c3ccccc3n2)cc1 | 7.31µM* | -2.3% | 14.6µM* | i | ? | ?

Screening data as filed in PubChem BioAssay.
